{"source": "PubChem BioAssay AID504843", "about": "(Broad Institute, 2011)", "note": "Screen size: about 1,200 compounds; about 360 (30%) were called active. The list is a sample of the results. Entries with a potency or affinity are not part of this list. Unmarked numbers belong to inactive results. The rule behind the calls is not given here."}
{"test": "bacterial growth inhibition, dose response, counter-screen, BacTiter-Glo luminescence, cherry-picked samples (AID 504843);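 note: growth measured after 8 h incubation at 30 °C; 0% = median of sample compound wells and -100% = antibiotic control wells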", "settings": "BacTiter-Glo ATP luminescence; series mostly up to 15 µM; activity change, negative = inhibition: at the top concentration", "units": {"activity change, negative = inhibition": "%"}}
{"smiles": "COc1cc(CNc2ccc3[nH]c(=O)[nH]c3c2)ccc1OCC(=O)NC(C)(C)C", "activity change, negative = inhibition": -22.4}
{"smiles": "Cc1nc2ccccn2c1/C(O)=C1\\C(=O)C(=O)N(CCN(C)C)C1c1ccco1", "note": "(stereo not given)", "activity change, negative = inhibition": 10.2}
{"smiles": "CCN(C[C@H]1N[C@@](Cc2ccccc2)(C(=O)OC)[C@H]2C(=O)N(C)C(=O)[C@@H]12)C(C)=O", "activity change, negative = inhibition": 11.5}
{"smiles": "CCOCCOc1nc2c(c(=O)n(C)c(=O)n2C)n1Cc1ccc(C)cc1", "activity change, negative = inhibition": 11.6}
{"smiles": "CCc1cccc2c1NC(=O)C2(O)N1CCCC(C)C1", "note": "(stereo not given)", "activity change, negative = inhibition": -12.5}
{"smiles": "COc1ccc(/C=C/C(=O)Nc2ccccc2C(=O)O)cc1OC", "activity change, negative = inhibition": 0.824}
{"smiles": "CCOC(=O)c1ccccc1NC(=S)N1CC(C)CC(C)C1", "note": "(stereo not given)", "activity change, negative = inhibition": -8.99}
{"smiles": "CC1(C)CC(=O)c2cc3c(nc2C1)CC(C)(C)CC3=O", "activity change, negative = inhibition": -9.4}
{"smiles": "CC(C)NC(=O)CN1CCN(C(=O)c2ccc3oc(CCCc4ccccc4)nc3c2)CC1", "activity change, negative = inhibition": -4.91}
{"smiles": "Cc1nn(C)c(C)c1S(=O)(=O)N(CC(=O)NCCCN1CCC(C)CC1)c1ccc(C(C)C)cc1", "activity change, negative = inhibition": -6.13}
{"smiles": "O=C(CSc1ncnc2ccccc12)NCc1ccco1", "activity change, negative = inhibition": -2.79}
{"smiles": "O=C(CN(Cc1ccccc1Cl)C(=O)CNS(=O)(=O)c1ccc(F)cc1)NCC1CCCO1", "note": "(stereo not given)", "activity change, negative = inhibition": 4.69}
{"smiles": "COc1ccccc1N1CCN(C(=O)CSc2nnc(NC(=O)C(C)C)s2)CC1", "activity change, negative = inhibition": -8.54}
{"smiles": "Cc1ccc(Cn2c(=O)oc3ccccc32)cc1", "activity change, negative = inhibition": 13.9}
{"smiles": "Cc1cccc(NC(=S)N/N=C/c2c[nH]c3ccccc23)c1", "activity change, negative = inhibition": 6.24}
{"smiles": "CC1CCCN(C(=O)c2nn(C)c3c2CSc2ccccc2-3)C1", "note": "(stereo not given)", "activity change, negative = inhibition": -0.156}
{"smiles": "CCCC(=O)NC1=C(C#N)C2(CCCC2)Cc2ccccc21", "activity change, negative = inhibition": 10.7}
{"smiles": "O=C(NCCNC(=O)c1ccccc1F)c1ccccn1", "activity change, negative = inhibition": -8.38}
{"smiles": "COc1ccccc1NC(=O)NCCCCc1ccccc1", "activity change, negative = inhibition": 4.63}
{"smiles": "COc1ccccc1NC(=S)NC1CC2CCC1C2", "note": "(stereo not given)", "activity change, negative = inhibition": 9.45}
{"smiles": "Cc1cc(C)n2nc(SCC(=O)N3CCN(c4ccccc4)CC3)nc2n1", "activity change, negative = inhibition": 15.8}
{"smiles": "O=C(CN1CCN(c2ccccc2)CC1)N1N=CCC1c1ccccc1", "note": "(stereo not given)", "activity change, negative = inhibition": 1.93}
{"smiles": "CCCSc1nnc(CNS(=O)(=O)c2ccc(C)cc2)n1C", "activity change, negative = inhibition": 6.19}
{"smiles": "CCN(CC)S(=O)(=O)c1ccc(OC)c(NC(=O)c2ccc(=O)[nH]c2)c1", "activity change, negative = inhibition": -9.57}
{"smiles": "COC(=O)[C@H](CC(C)C)N(Cc1ccccc1)S(=O)(=O)N(Cc1ccccc1)[C@@H](CC(C)C)C(=O)OC", "activity change, negative = inhibition": 6.02}
{"smiles": "Nc1cc(S(=O)(=O)C(F)(F)F)ccc1C(=O)O", "activity change, negative = inhibition": -21.2}
{"smiles": "N#Cc1cccc(Nc2c3c(nc4ccccc24)CCCC3)c1", "activity change, negative = inhibition": 12.8}
{"smiles": "CC(=O)c1ccccc1OCC(O)CN1CCN(C(c2ccccc2)c2ccccc2)CC1", "note": "(stereo not given)", "activity change, negative = inhibition": 4.45}
{"smiles": "O=C1c2cccc3cccc(c23)C(=O)N1CC1CCN(CC(O)COc2ccc3ccccc3c2)CC1", "note": "(stereo not given)", "activity change, negative = inhibition": 1.01}
{"smiles": "Cc1cc(C)c(C#N)c(SCS(=O)c2ccc(C(C)(C)C)cc2)n1", "note": "(stereo not given)", "activity change, negative = inhibition": -2.71}
{"smiles": "C#CCNC(=O)C1=C[C@H](c2csc3ccccc23)[C@@H](CCCO)[C@H](OCC)O1", "activity change, negative = inhibition": -8.78}
{"smiles": "CN(C/C=C/c1ccccc1[N+](=O)[O-])Cc1ccccc1", "activity change, negative = inhibition": 21.6}
{"smiles": "O=S(=O)(c1cc(Cl)cc(Cl)c1O)N1CCC2(CC1)OCCO2", "activity change, negative = inhibition": 12.8}
{"smiles": "Cc1cccn2c(=O)c3cc(S(=O)(=O)c4ccccc4)c(=N)n(Cc4ccco4)c3nc12", "activity change, negative = inhibition": 0.723}
{"smiles": "O=C(O)[C@@H](c1ccccc1)N1Cc2ccccc2C1=O", "activity change, negative = inhibition": -11.7}
{"smiles": "CC1CC(=O)N(c2ccc(Br)cc2)C(=O)C1", "activity change, negative = inhibition": 18.8}
{"smiles": "COc1ccc(OCc2nnc(SCC(=O)N3C(C)CCCC3C)o2)cc1", "note": "(stereo not given)", "activity change, negative = inhibition": -3.56}
{"smiles": "CC(C)(C)c1cc(NS(=O)(=O)c2ccc3c(c2)OCCO3)on1", "activity change, negative = inhibition": 17.8}
{"smiles": "Cc1cc(NC(=O)c2ccc([N+](=O)[O-])cc2)n(C)n1", "activity change, negative = inhibition": 1.54}
{"smiles": "O=C(COc1ccc([N+](=O)[O-])cc1)Nc1cccc2nsnc12", "activity change, negative = inhibition": -9.01}
{"smiles": "COc1ccc2nc(SCC(=O)Nc3cc(OC)c(OC)cc3C(=O)O)c(C)cc2c1", "activity change, negative = inhibition": 21.4}
{"smiles": "O=C(Nc1ccc(S(=O)(=O)Nc2ncccn2)cc1)c1cncc(Br)c1", "activity change, negative = inhibition": -5.7}
{"smiles": "O=C(COC(=O)C12CC3CC(CC(Br)(C3)C1)C2)Nc1cccnc1Cl", "activity change, negative = inhibition": 9.7}
{"smiles": "Cc1ccc(S(=O)(=O)CCNC(=O)Cc2ccc(Cl)cc2)cc1", "activity change, negative = inhibition": -3.22}
{"smiles": "Cc1ccnc(SCCn2c(N3CC(C)CC(C)C3)nc3c2c(=O)n(C)c(=O)n3C)n1", "note": "(stereo not given)", "activity change, negative = inhibition": 9.46}
{"smiles": "Cc1cc(N2C(=O)c3ccc(C(=O)Nc4ccc(O)cc4C(=O)O)cc3C2=O)no1", "activity change, negative = inhibition": 14.9}
{"smiles": "O=C(N/N=C/C1=C(N2CCOCC2)C(=C\\c2ccccc2)/CC1)Nc1ccccc1", "activity change, negative = inhibition": -7.2}
{"smiles": "COc1cccc(C2C(C(=O)OC(C)C)=C(C)Nc3ncnn32)c1", "note": "(stereo not given)", "activity change, negative = inhibition": 2.28}
{"smiles": "Cc1csc(NC(=O)c2c(-c3c(Cl)cccc3Cl)noc2C)n1", "activity change, negative = inhibition": 4.31}
{"smiles": "COc1ccc(Nc2nc3ccccc3nc2-n2nc(C)cc2C)cc1", "activity change, negative = inhibition": -10.8}
{"smiles": "COc1cc(OC)c2c(C)cc(=O)oc2c1", "activity change, negative = inhibition": 8.9}
{"smiles": "COc1cccc(-n2c(SCc3ccccn3)nc3c(c2=O)SCC3)c1", "activity change, negative = inhibition": 22.4}
{"smiles": "COc1ccc(NC(=O)c2ccccc2[N+](=O)[O-])cc1OC", "activity change, negative = inhibition": -18.3}
{"smiles": "CCN(CC)CCCn1c(C)cc2c(c1=O)C(c1cccc(Cl)c1)C(C#N)=C(N)O2", "note": "(stereo not given)", "activity change, negative = inhibition": 3.02}
{"smiles": "O=C(CSc1ncccn1)N/N=C/c1cccs1", "activity change, negative = inhibition": -0.264}
{"smiles": "Cc1ccnc(SCC(=O)c2cccs2)n1", "activity change, negative = inhibition": -4.97}
{"smiles": "COc1ccccc1N1CCN(CC(=O)Nc2ccc3c(c2)OCCO3)CC1", "activity change, negative = inhibition": -14.6}
{"smiles": "COc1cc(NC2c3ccccc3C(=O)N2Cc2ccc3c(c2)OCO3)cc(OC)c1OC", "note": "(stereo not given)", "activity change, negative = inhibition": -2.35}
{"smiles": "COc1ccc(C(=O)NC(C(=O)NCc2ccccn2)C(C)C)cc1", "note": "(stereo not given)", "activity change, negative = inhibition": -10.4}
{"smiles": "COc1cccc(C(=O)NCCS(=O)(=O)NCc2ccccn2)c1", "activity change, negative = inhibition": 5.11}
{"smiles": "Cc1nn2c(SCC(=O)c3cccs3)cc(C(C)(C)C)nc2c1-c1ccccc1", "activity change, negative = inhibition": 8.2}
{"smiles": "O=c1[nH]c(-c2ccccn2)nc2ccccc12", "activity change, negative = inhibition": 6.12}
{"smiles": "CC1=NCC(C)c2c1[nH]c1ccccc21", "note": "(stereo not given)", "activity change, negative = inhibition": 1.9}
{"smiles": "COC(=O)c1sccc1NC(=O)c1ccc2c(c1)OCO2", "activity change, negative = inhibition": 11.9}
{"smiles": "O=C(CNC(=O)c1ccccc1)NC1(C(=O)NC2CCCC2)CCCCC1", "activity change, negative = inhibition": 6.99}
{"smiles": "COc1ccc(Cl)cc1C(=O)NCCN(C)C", "activity change, negative = inhibition": 2.99}
{"smiles": "CCCCN1C(=O)C(CC(=O)NCC)SC1=Nc1ccccc1", "note": "(stereo not given)", "activity change, negative = inhibition": 2.84}
{"smiles": "C=C1CSc2nc(=O)c3c4c(sc3n21)CCCC4", "activity change, negative = inhibition": -6.35}
{"smiles": "COc1ccc(CCNC(=O)CN2CCOc3ccccc32)cc1OC", "activity change, negative = inhibition": -5.09}
{"smiles": "COC(c1ccccc1)c1nnc(CCC(=O)N(C)C(C2CC2)C2CC2)o1", "note": "(stereo not given)", "activity change, negative = inhibition": -20.5}
